CYP2C9 inh: human CYP2C9 inhibition | inhibition, % at 5 µM | actives 20% (n = 96,000) | P11712 | CYP2C9 Supersomes, luciferin-H conversion, luminescence | AID 777;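 active = blocking of liver enzyme CYP2C9 beyond about 50% at 5 µM, limit read from the data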
Target sequence (P11712 whole entry, looked up): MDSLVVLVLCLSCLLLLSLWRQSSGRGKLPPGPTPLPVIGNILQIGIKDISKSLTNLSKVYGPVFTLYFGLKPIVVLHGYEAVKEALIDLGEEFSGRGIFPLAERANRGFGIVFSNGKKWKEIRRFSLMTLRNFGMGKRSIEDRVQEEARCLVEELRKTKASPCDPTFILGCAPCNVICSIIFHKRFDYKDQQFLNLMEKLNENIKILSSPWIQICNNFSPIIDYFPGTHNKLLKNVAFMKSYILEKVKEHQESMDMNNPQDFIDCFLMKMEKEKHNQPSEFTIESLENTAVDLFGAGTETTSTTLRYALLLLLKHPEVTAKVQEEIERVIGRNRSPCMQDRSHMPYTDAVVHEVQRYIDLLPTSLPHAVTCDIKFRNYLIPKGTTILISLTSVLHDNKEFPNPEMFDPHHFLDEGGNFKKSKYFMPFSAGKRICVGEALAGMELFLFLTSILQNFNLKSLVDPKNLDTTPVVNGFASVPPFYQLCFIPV
CYP2C19 inh: blocks human cytochrome P450 2C19 | P33261 | CYP2C19 Supersomes, luciferin-H EGE luminescence, 30 min | inhibition, % at 5 µM | actives 21% (n = 96,000) | AID 778;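 active = CYP2C19 inhibition above a set limit at 5 µM in the primary screen, cut at about 50% in these data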;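 also: plate controls were negative control wells for no effect and 2.5 mM tranylcypromine positive control for full effect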
Measles CPE: protection of cells from measles virus; Measles virus-infected cells, CPE protection, absorbance; protection (pct of control), % at 4 µM; actives 1.5% (n = 140,000); AID 841; in the data active = protection mostly above about 24%, no sharp cut-off; inactive = mostly below about 26%
CYP2C9 activ: activators of human CYP2C9. activation factor at 5 µM. actives 1.4% (n = 96,000). AID 1024. recombinant CYP2C9, luciferin-H conversion, luminescence; hits give high values; factor 1 = untreated enzyme, 0 = blocked. P11712;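 active = activation factor of 2 or more for CYP2C9 at a 5 µM dose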;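 also: 0 = sulfaphenazole-blocked wells and 1 = vehicle-only wells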
CYP2C19 act: activators of human cytochrome P450 2C19; P33261; recombinant CYP2C19, luciferin-H EGE luminescence; hits give high values; 0 = fully inhibited enzyme, 1 = untreated enzyme; activation factor at 5 µM; 96,000 tested, under 10 active; AID 1025;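 active = activation factor of at least 2 at 5 µM in the primary screen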;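 also: 0 = wells with 2.5 mM tranylcypromine and 1 = vehicle-only wells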
Numbers without * were called inactive. Shown are actives, neighbours in structure and some others; about 22% of the full set was active somewhere.

`CCc1ccc(/C=C/C(=O)c2ccc(S(=O)(=O)N(C)C)cc2)cc1` gave Measles CPE 6.4.
COc1ccc(NCc2nnc(SCC#N)n2-c2ccccc2OC)cc1 was read as CYP2C9 inh 30.3, CYP2C19 inh 38.2, Measles CPE 17.0, CYP2C9 activ 0.7 and CYP2C19 act 0.6.
`COc1ccc(-c2cc(C(=O)N/N=C/c3ccc4c(c3)OCO4)c3ccccc3n2)c(OC)c1` gave CYP2C9 inh 88.3*, CYP2C19 inh 66.4*, Measles CPE 7.7, CYP2C9 activ 0.1 and CYP2C19 act 0.3.
For COC(=O)c1ccc(Nc2cc(C)nc(-c3ccccc3O)n2)cc1 the results were CYP2C9 inh 59.1*, CYP2C19 inh 21.1, Measles CPE 10.5, CYP2C9 activ 0.4 and CYP2C19 act 0.8.
`CCN1c2ccccc2-c2nc3ccccc3n2C1c1ccncc1` (centres undefined) gave CYP2C9 inh 99.9*, CYP2C19 inh 97.7*, Measles CPE 18.1, CYP2C9 activ 0 and CYP2C19 act 0.
Cc1cc2cc(CNC(=O)Nc3ccccc3)ccc2n1C was read as Measles CPE 10.1.
Screening CC1(C)CC(=O)C=C(NCCN2CCN(C(=O)Nc3ccc(Cl)c(Cl)c3)CC2)C1 returned CYP2C9 inh 30.3, CYP2C19 inh 66.4*, Measles CPE 25.4, CYP2C9 activ 0.7 and CYP2C19 act 0.3.
For CC(C)(C)NC(=O)COc1ccc(-c2ccccc2)cc1 the results were CYP2C9 inh -18.3, CYP2C19 inh 10.0, Measles CPE 9.4, CYP2C9 activ 1.2 and CYP2C19 act 0.9.
For O=C(c1ccc(N2CCCCS2(=O)=O)cc1)N1CCN(c2ccc(N3CCOCC3)nn2)CC1 the results were CYP2C9 inh 0.9, CYP2C19 inh -9.6, Measles CPE 1.2, CYP2C9 activ 1 and CYP2C19 act 1.1.
`O=C(CCOc1ccccc1)Nc1ccccc1` gave CYP2C9 inh 13.6, CYP2C19 inh 61.6*, Measles CPE 3.9, CYP2C9 activ 0.9 and CYP2C19 act 0.4.
O=C(COC(=O)c1ccc(Sc2ccccc2)c([N+](=O)[O-])c1)NC1CCCc2ccccc21 (centres undefined) was read as CYP2C9 inh 88.1*, CYP2C19 inh -11.8, Measles CPE 4.6, CYP2C9 activ 0.1 and CYP2C19 act 1.1.
For O=C1CN(C(=O)C2CCCC2)CCN1 the results were Measles CPE 30.8.
Screening CCn1c2ccccc2c2cc(N=C3SC(CC(=O)Nc4ccccc4)C(=O)N3C)ccc21 (centres undefined) returned CYP2C9 inh 87.1*, CYP2C19 inh 36.6, Measles CPE 5.6, CYP2C9 activ 0.1 and CYP2C19 act 0.6.
`CCOc1ccccc1NC(=O)CN(c1ccc(OC)cc1)S(=O)(=O)c1c(C)noc1C` gave CYP2C9 inh 90.2*, CYP2C19 inh 88.8*, Measles CPE 4.8, CYP2C9 activ 0.1 and CYP2C19 act 0.1.
Screening COc1ccc(-n2nnnc2SCC#CCO)cc1 returned CYP2C9 inh 44.8, CYP2C19 inh 89.6*, Measles CPE 5.0, CYP2C9 activ 0.6 and CYP2C19 act 0.1.
For C=CCN(c1cccc(C(F)(F)F)c1)S(=O)(=O)c1cccc(C(=O)OCC(=O)NCCC)c1 the results were Measles CPE 3.2.
For CCN(CC)c1ccc(C=C2C(=O)OC3(CCCC3)OC2=O)cc1 the results were Measles CPE 39.8*.
Screening COc1ccc(/C(O)=C2/C(=O)C(=O)N(Cc3cccnc3)C2c2ccccn2)cc1 (centres undefined) returned Measles CPE 8.3.
Screening CCOc1ccc(N(CC(=O)NC(C)(C)C)C(=O)c2ccco2)cc1 returned CYP2C9 inh 89.9*, CYP2C19 inh 21.6, Measles CPE 1.6, CYP2C9 activ 0.1 and CYP2C19 act 0.8.
COC(=O)c1sc(NC(=O)c2ccc(C)o2)nc1C was read as Measles CPE 6.6.
For CCc1nc(SCC(=O)c2ccc(Cl)s2)c2oc3ccccc3c2n1 the results were CYP2C9 inh 75.0*, CYP2C19 inh 41.5, Measles CPE 2.4, CYP2C9 activ 0.3 and CYP2C19 act 0.6.
CC(C)CC(=O)NCCCCc1ccccc1 was read as Measles CPE 15.9.

Source: PubChem
